# Source: PubChem BioAssay
# Most compounds without a hit are left out; they make up all but 3.5% or so of the library.
# MITF inh: human MITF inhibition, primary screen. actives 0.91% (n = 650,000). AID 1259374. inhibition, % at 2.6 µM. AlphaScreen MITF homodimerization, bead proximity signal; in the data active = inhibition above about 50%;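 also: 0% = vehicle wells with protein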
# TEAD-YAP inh: TEAD-YAP interaction inhibition; AID 1259422; HEK-TIYL cells, TEAD-Gal4/YAP UAS-luciferase luminescence; actives 1.4% (n = 640,000); inhibition, % at 9.12 µM; in the data active = inhibition above about 32%;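 also: 0% = median of test compound wells and 100% = reference inhibitor wells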
# GPR151 ag: activators of human GPR151. PathHunter beta-arrestin GPR151 cells, luminescence. actives 1% (n = 650,000). activation, % at 11.2 µM. Q8TDV0; in the data active = activation above about 4.9%;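 also: 0% = median of compound wells and 100% = cells with positive control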
# FBW7 activator: activators of human E3 ligase FBW7 | Q969H0 | AlphaScreen FBW7–phospho-cyclin E peptide binding, activator screen | normalized activity (activation), % at 26.1 µM | actives 0.13% (n = 650,000); in the data active = normalized activity above about 1.9%;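 also: purified mutant Fbw7 with reduced substrate affinity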
# GPR151 conf act: confirmation of human GPR151 activators; 6,700 tested, under 10 active; AID 1508609; GPR151 PathHunter beta-arrestin cells, luminescence, 90 min; % of EA-reagent control over plate median; activation, % at 11.2 µM; shares compounds with GPR151 ag;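 active = mean percent activation across replicates above the confirmation screen cutoff of 4.91%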
# GPR119 ag: activates human GPR119 in a GPR151 counter-screen; actives 0.3% (n = 6,700); GPR119 PathHunter beta-arrestin cells, luminescence, 90 min; 0 = compound-well median, 100 = enzyme-acceptor control; activation, % at 11.2 µM; shares compounds with GPR151 ag; AID 1508611;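 active = mean percent activation in the counterscreen above 29.09%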;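 also: counterscreen on off-target GPR119 to flag nonselective hits from the GPR151 activator screen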
# Numbers without * were called inactive; / = not tested or not shown.
SMILES,MITF inh,TEAD-YAP inh,GPR151 ag,FBW7 activator,GPR151 conf act,GPR119 ag
Cc1nn2cnc3sc4c(c3c2nc1=O)CCC(C(C)(C)C)C4 (configuration not stated),-1,-8,7.0*,0,0,-4
C#CCOc1ccc(/C=C2/NC(=O)N(CC(=O)Nc3cccc(C)c3)C2=O)cc1OC,6,1,0,0,/,/
CC(C)(C)n1ncc2c(=O)n(Cc3ccccc3)cnc21,6,-9,0,0,/,/
CCOC(=O)c1ccc(NC(=O)c2sc(NC(=O)c3ccc(OC)cc3)c(C(=O)OCC)c2C)cc1,-1,7,0,0,/,/
CN(C)S(=O)(=O)c1ccc(Cl)c(NC(=O)CN2CCNC(=O)C2)c1,-14,-8,5.2*,0,0,7
O=C(Cn1cc2c(n1)CCCC2)NCCCN1CCN(C2CCCCC2)CC1,14,6,5.0*,0,1,11
COCCNCCC1CCC(=O)N1CCc1ccc(F)cc1 (configuration not stated),17,8,-2,1,/,/
Cc1ccc(OCCCN2CCNCC2)c(I)c1,43,-13,1,0,/,/
COc1ccc(OC)c(N=c2ssnc2Cl)c1,8,-3,6.0*,0,0,-5
Cc1cccnc1NC(=O)CN1C(=O)COc2ccccc21,-11,3,1,0,/,/
CCOC(=O)CN1CC(O)=C(C=NCc2ccccc2)C1=O,16,0,7.4*,0,0,10
CCN(CC)c1nc(Nc2ccccc2)nc(Nc2ccc(-n3ccnc3)cc2)n1,8,-6,6.6*,0,0,4
CCc1cc(N2CCN(C)CC2)n2nc3nc(C)cc(C)c3c2n1,-4,-12,7.2*,0,1,11
O=C(NC1CC1)c1ccc(-c2nc(NCc3ccccc3)c3ncn(-c4ccccc4)c3n2)cc1,-7,2,2,0,/,/
CC1(C)CC(=O)C2=C(C1)Nc1ccccc1NC2c1ccc2c(c1)OCO2 (configuration not stated),-3,-21,-2,0,/,/
CN1C(=O)CC(Nc2ccc(N(C)C)cc2)C1=O (configuration not stated),29,9,7.3*,0,0,8
CC(=O)N1CC(C)Sc2cc(S(=O)(=O)NCc3ccc4c(c3)OCO4)ccc21 (configuration not stated),5,1,5.1*,0,1,-4
COC(=O)CSc1nnc(-c2cccs2)n1CCc1ccccc1,7,8,-1,0,/,/
Cc1cc(=O)n2nc(N3CCCC3C(=O)NCCCN3CCCCC3)sc2n1 (configuration not stated),5,-2,5.0*,0,1,-13
Nc1cc(Sc2ccc(F)cc2)cc([N+](=O)[O-])c1,-1,-6,5.1*,0,0,-4
CCOCCOC(=O)c1ccc(NC(=O)COc2ccccc2)cc1,-6,9,5.0*,0,-1,-12
CCS(=O)(=O)N1CCN(Cc2ccc(OC)cc2OC)CC1,42,7,0,0,/,/
Cc1ccc(NC(=O)NCc2noc3ccccc23)c(Br)c1,7,-5,0,0,/,/
COC(=O)c1c(NC(=O)CSc2nnc3cc(C)c4ccccc4n23)sc2c1CCCC2,-8,-6,0,0,/,/
COc1cc(-c2c(C#N)c(N)nc3sc(C#N)c(N)c23)cc(OC)c1OC,1,-14,11*,0,0,3
SMILES,MITF inh,TEAD-YAP inh,GPR151 ag,FBW7 activator,GPR151 conf act,GPR119 ag
CCc1cccc2c(C(=O)C(F)(F)F)c[nH]c12,-1,-4,0,0,/,/
O=C(CSc1nnc(-c2ccco2)c(-c2ccco2)n1)Nc1cccc(C(=O)O)c1,26,1,1,0,/,/
CCOC(=O)C1CCN(c2ccc(C=C3C(=O)N(C)C(=O)N(C)C3=O)cn2)CC1,-1,-5,5.2*,0,0,4
O=C(O)CSc1nc(-c2ccccc2)cc(C(F)F)n1,-3,1,-1,0,/,/
CN1/C(=C/C=C(C#N)C#N)C=Cc2ccccc21,9,-9,0,0,/,/
O=C1NC(=O)C(=Cc2cc(Br)ccc2OCc2ccccc2F)C(=O)N1,2,-10,14*,0,-1,9
CC(C)c1ccc(NC(=O)C2C3C=CC4(O3)C2C(=O)N(CCCN2CCOCC2)C4C(=O)NC2CCCCC2)cc1 (configuration not stated),-8,4,5.5*,0,1,12
NC(=O)c1ccsc1NC(=O)CSc1ccc(Cl)cc1,-1,-33,9.5*,0,-1,7
Cc1cccc(NC(=O)C2C3C=CC4(O3)C2C(=O)N(CCC(C)C)C4C(=O)NC2CCCCC2C)c1 (configuration not stated),9,9,1,0,/,/
CCOC(=O)C1=C(C)Nc2nc(SCc3cccnc3)nn2C1c1ccc(OC)cc1 (configuration not stated),9,-3,8.0*,0,0,7
CC1=CC(C)(C)N(S(=O)(=O)c2ccc(Cl)cc2)c2c(C)cc(C)cc21,-4,-6,0,0,/,/
CNC(=S)N1CCC(C(=O)NC(c2cccc(OC)c2)c2ccccn2)CC1 (configuration not stated),14,-3,6.9*,0,0,0
COc1ccc(OC)c(C2CC(=O)c3c([nH]c(C(=O)OCC4CCCO4)c3C)C2)c1 (configuration not stated),10,1,2,0,/,/
CCn1c(=O)n(CC(=O)N2CCCCCC2)c2cccnc21,-3,2,0,0,/,/
COc1ccc(C2c3[nH]c4ccccc4c3CCN2C(=O)C2=C(C)OCCO2)c(F)c1 (configuration not stated),-7,-50,-1,0,/,/
O=C(CNCc1cccnc1)Nc1ccccc1,40,0,0,0,/,/
Clc1ccc(OCCN2CCNCC2)cc1,15,10,0,0,/,/
O=C(Nc1ccc2[nH]ncc2c1)[C@H]1CCN(C(=O)[C@H](O)CSc2ccc(Br)cc2)C1,6,-11,-1,0,/,/
O=C(CCc1nnc(-c2ccsc2)o1)N1CCN(c2nc3ccccc3s2)CC1,1,3,-1,0,/,/
COc1ccc2nc(Nc3nc(-c4ccccc4)cc(=O)[nH]3)nc(C)c2c1,-6,3,6.8*,0,0,13
Cc1cc(C(=O)COc2ccc3c(c2)OCO3)c(C)n1CC1CCCO1 (configuration not stated),3,-50,0,0,/,/
CN(C)c1ccc(C(=O)NCc2ccc3c(c2)CCO3)cc1,-5,-3,0,1,/,/
